Test results as given in PubChem BioAssay AID1159580 (chemical genetic matrix, 2015).
“And” between values parts separate entries of the source, which are not always exact repeats. Identical values can stand only once. About 2,000 (36%) of roughly 5,500 compounds were called active. Roughly 18% stayed inconclusive and do not appear here. Cut-off read from the data, not from the text of the source: active = normalized growth mostly below about 0.91 (no sharp cut-off); inconclusive = no clear call, values can overlap the other calls; inactive = mostly above about 0.92. The list shows a part of the results.

Assay: chemical genetic growth profiling, strain panel (AID 1159580);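 note: tested at 20 µM; growth read once vehicle control cultures reached saturation at 30 °C; 1 = growth at the plate median or of vehicle wells; lower values mean less growth of the strain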
Conditions: growth OD
[1] = S. cerevisiae deletion strains, locus YDL101C, strain DUN1, hits give low values
[2] = S. cerevisiae deletion strains, locus YHR030C, strain SLT2, hits give low values

Measured: normalized growth

Cc1cc(=O)[nH]c(-c2ccccn2)n1
inactive: S. cerevisiae deletion strains, locus YAL013W, strain DEP1, hits give low values 1.01 and 0.994 | S. cerevisiae deletion strains, locus YBR229C, strain ROT2, hits give low values 1.01 | S. cerevisiae deletion strains, locus YCL061C, strain MRC1, hits give low values 1 and 0.995 | [1] 0.994 | S. cerevisiae deletion strains, locus YDL134C, strain PPH21, hits give low values 1.02 | S. cerevisiae deletion strains, locus YDR150W, strain NUM1, hits give low values 0.912 and 1.02 | S. cerevisiae deletion strains, locus YEL061C, strain CIN8, hits give low values 0.993 and 1.01 | S. cerevisiae deletion strains, locus YGR078C, strain PAC10, hits give low values 1 and 1.01 | S. cerevisiae deletion strains, locus YGR229C, strain SMI1, hits give low values 1.02 | [2] 1.02 and 1.03 | S. cerevisiae deletion strains, locus YHR087W, strain rtc3, hits give low values 1.01 | S. cerevisiae deletion strains, locus YJR043C, strain POL32, hits give low values 1.01 | S. cerevisiae deletion strains, locus YJR075W, strain HOC1, hits give low values 1.04 and 1.01 | S. cerevisiae deletion strains, locus YLR039C, strain RIC1, hits give low values 0.993 and 1.05 | S. cerevisiae deletion strains, locus YLR058C, strain SHM2 (second series), hits give low values 1.01 and 1.02 | S. cerevisiae deletion strains, locus YLR085C, strain ARP6, hits give low values 0.91 and 1.03 | S. cerevisiae deletion strains, locus YLR262C, strain YPT6, hits give low values 0.993 and 1.02 | S. cerevisiae deletion strains, locus YML094W, strain GIM5, hits give low values 0.965 and 1.01 | S. cerevisiae deletion strains, locus YMR219W, strain ESC1, hits give low values 1.01 | S. cerevisiae deletion strains, locus YMR263W, strain SAP30, hits give low values 0.943 and 0.992 | S. cerevisiae deletion strains, locus YMR307W, strain GAS1, hits give low values 1.07 | S. cerevisiae deletion strains, locus YNL153C, strain GIM3, hits give low values 1 and 0.995 | S. cerevisiae deletion strains, locus YNL298W, strain CLA4 (second series), hits give low values 0.986 and 1.02 | S. cerevisiae deletion strains, locus YNL322C, strain KRE1, hits give low values 1.01 and 1 | S. cerevisiae deletion strains, locus YNR030W, strain Alg12, hits give low values 1.02 | S. cerevisiae deletion strains, locus YOL006C, strain TOP1, hits give low values 1.09 | S. cerevisiae deletion strains, locus YPL055C, strain LGE1, hits give low values 0.936 and 1 | S. cerevisiae deletion strains, locus YPL241C, strain CIN2, hits give low values 1.03 | S. cerevisiae deletion strains, locus YPR135W, strain CTF4, hits give low values 0.997 and 1.01 | S. cerevisiae strains, strain wild type, hits give low values 1.01

Cc1nc(-c2ccccn2)[nH]c(=O)c1Cc1c(Cl)cccc1Cl
active: S. cerevisiae deletion strains, locus YLR113W, strain HOG1, hits give low values 0.837
inactive: S. cerevisiae deletion strains, locus YAR019C, strain CDC15, hits give low values 0.967 | S. cerevisiae deletion strains, locus YBL105C, strain PKC1, hits give low values 0.962 | S. cerevisiae deletion strains, locus YBR135W, strain CKS1, hits give low values 0.956 | S. cerevisiae deletion strains, locus YBR136W, strain MEC1, hits give low values 0.954 | S. cerevisiae deletion strains, locus YBR160W, strain CDC28, hits give low values 0.963 | S. cerevisiae deletion strains, locus YDL017W, strain CDC7, hits give low values 0.961 | S. cerevisiae deletion strains, locus YDL028C, strain MPS1, hits give low values 0.95 | [1] 0.965 | S. cerevisiae deletion strains, locus YDL108W, strain KIN28, hits give low values 0.954 | S. cerevisiae deletion strains, locus YDL132W, strain cdc53, hits give low values 0.941 | S. cerevisiae deletion strains, locus YDL214C, strain PRR2, hits give low values 0.861 | S. cerevisiae deletion strains, locus YDR052C, strain DBF4, hits give low values 0.96 | S. cerevisiae deletion strains, locus YDR054C, strain cdc34, hits give low values 0.928 | S. cerevisiae deletion strains, locus YDR226W, strain ADK1, hits give low values 0.959 | S. cerevisiae deletion strains, locus YDR477W, strain SNF1, hits give low values 0.871 | S. cerevisiae deletion strains, locus YER123W, strain YCK3, hits give low values 0.726 | S. cerevisiae deletion strains, locus YER133W, strain GLC7, hits give low values 0.872 | S. cerevisiae deletion strains, locus YFL009W, strain cdc4, hits give low values 0.965 | S. cerevisiae deletion strains, locus YFL029C, strain CAK1, hits give low values 0.957 | S. cerevisiae deletion strains, locus YFR003C, strain YPI1, hits give low values 0.959 | S. cerevisiae deletion strains, locus YFR019W, strain FAB1, hits give low values 0.906 | S. cerevisiae deletion strains, locus YFR028C, strain CDC14, hits give low values 0.972 | S. cerevisiae deletion strains, locus YGR040W, strain KSS1, hits give low values 0.859 | S. cerevisiae deletion strains, locus YGR052W, strain FMP48, hits give low values 0.871 | S. cerevisiae deletion strains, locus YGR092W, strain DBF2, hits give low values 0.762 | [2] 0.985 | S. cerevisiae deletion strains, locus YHR079C, strain IRE1, hits give low values 0.842 | S. cerevisiae deletion strains, locus YHR082C, strain KSP1, hits give low values 0.893 | S. cerevisiae deletion strains, locus YHR205W, strain SCH9, hits give low values 0.939 | S. cerevisiae deletion strains, locus YIL147C, strain SLN1, hits give low values 0.946 | S. cerevisiae deletion strains, locus YJL095W, strain BCK1, hits give low values 0.892 | S. cerevisiae deletion strains, locus YJL128C, strain PBS2, hits give low values 0.928 | S. cerevisiae deletion strains, locus YJL157C, strain FAR1, hits give low values 0.823 | S. cerevisiae deletion strains, locus YJR016C, strain ILV3, hits give low values 0.952 | S. cerevisiae deletion strains, locus YJR066W, strain TOR1 (second series), hits give low values 0.769 | S. cerevisiae deletion strains, locus YJR066W, strain TOR1, hits give low values 0.864 | S. cerevisiae deletion strains, locus YKL048C, strain ELM1, hits give low values 0.941 | S. cerevisiae deletion strains, locus YKL067W, strain YNK1, hits give low values 0.881 | S. cerevisiae deletion strains, locus YKL101W, strain HSL1, hits give low values 0.853 | S. cerevisiae deletion strains, locus YKL193C, strain SDS22, hits give low values 0.951 | S. cerevisiae deletion strains, locus YKL203C, strain TOR2, hits give low values 0.899 | S. cerevisiae deletion strains, locus YLR133W, strain CKI1, hits give low values 0.889 | S. cerevisiae deletion strains, locus YLR403W, strain SFP1, hits give low values 0.858 | S. cerevisiae deletion strains, locus YML070W, strain DAK1, hits give low values 0.84 | S. cerevisiae deletion strains, locus YMR001C, strain CDC5, hits give low values 0.956 | S. cerevisiae deletion strains, locus YMR205C, strain PFK2 (second series), hits give low values 0.876 | S. cerevisiae deletion strains, locus YMR277W, strain FCP1, hits give low values 0.952 | S. cerevisiae deletion strains, locus YNL006W, strain LST8, hits give low values 0.952 | S. cerevisiae deletion strains, locus YNL020C, strain ARK1, hits give low values 0.845 | S. cerevisiae deletion strains, locus YNL161W, strain CBK1, hits give low values 0.958 | S. cerevisiae deletion strains, locus YNL183C, strain NPR1, hits give low values 0.9 | S. cerevisiae deletion strains, locus YNL207W, strain RIO2, hits give low values 0.951 | S. cerevisiae deletion strains, locus YNL222W, strain SSU72, hits give low values 0.956 | S. cerevisiae deletion strains, locus YNL307C, strain MCK1 (second series), hits give low values 0.843 | S. cerevisiae deletion strains, locus YOL078W, strain AVO1, hits give low values 0.964 | S. cerevisiae deletion strains, locus YOL136C, strain PFK27, hits give low values 0.866 | S. cerevisiae deletion strains, locus YOR061W, strain CKA2, hits give low values 0.827 | S. cerevisiae deletion strains, locus YOR119C, strain RIO1, hits give low values 0.887 | S. cerevisiae deletion strains, locus YOR231W, strain MKK1, hits give low values 0.86 | S. cerevisiae deletion strains, locus YOR329C, strain SCD5, hits give low values 0.958 | S. cerevisiae deletion strains, locus YPL031C, strain PHO85, hits give low values 0.869 | S. cerevisiae deletion strains, locus YPL153C, strain RAD53, hits give low values 0.805 | S. cerevisiae deletion strains, locus YPL204W, strain HRR25, hits give low values 0.84 | S. cerevisiae deletion strains, locus YPL209C, strain IPL1, hits give low values 0.956 | S. cerevisiae deletion strains, locus YPL256C, strain CLN2, hits give low values 0.94 | S. cerevisiae deletion strains, locus YPR025C, strain CCL1, hits give low values 0.964 | S. cerevisiae deletion strains, locus YPR106W, strain ISR1, hits give low values 0.985 | S. cerevisiae deletion strains, locus YPR111W, strain DBF20, hits give low values 0.973 | S. cerevisiae deletion strains, strain NNK1, hits give low values 0.96 | S. cerevisiae deletion strains, strain TSCII, hits give low values 0.949
